This note sets out measurements from PubChem BioAssay (Tox21).

SMILES strings stand for the structures. Several values for one entry are separate records, joined by “and”; a condition that tells them apart may be missing. Equal entries are not always repeated. Some structures have more than one record in an assay (separate samples or runs), and their calls can disagree. Activity calls are given as the source filed them. Unless noted, calls follow the shape of the dose curve; as a rule, active = well fitted curve in the direction sought with a large enough effect in the repeat runs; inconclusive = weak or mixed curves; inactive = no such curve, though single readings can be large; an effect the other way counts as inactive or inconclusive.

Assay [1] in a line: qHTS assay to identify small molecule antagonists of the thyroid receptor (TR) signaling pathway - cell viability counter screen (AID 743064). Also: nearly all actives have a fitted effect of over 50% in size. Also: potency is read from the fitted curve at half-maximal effect. The method, boiled down: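 Counter screen for cytotoxicity: compound plus T3 (1 nM final) on GH3.TRE-Luc cells, 23.5 h at 37 °C, then fluorescence viability readout with CellTiter-Fluor.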
(In general: Quantitative high-throughput screening tests each substance at several concentrations.)

A short description of assay [2]: qHTS assay to identify small molecule antagonists of the thyroid receptor (TR) signaling pathway (AID 743065). Also: nearly all actives have a fitted effect of over 55% in size. Also: potency is read from the fitted curve at half-maximal effect. The gist of the method: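 GH3.TRE-Luc rat pituitary cells carrying two TR response elements driving luciferase were plated for 4 h, given compound plus 1 nM T3 (final), and incubated 23.5 h at 37 C. ONE-Glo luminescence measured reporter inhibition; CellTiter-Fluor fluorescence tracked cytotoxicity.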

The test system of assay [3] is thyroid hormone receptor (rat, GH3 cells). As to the kind of experiment: qHTS assay to identify small molecule agonists of the thyroid receptor (TR) signaling pathway (AID 743066; calls by dose curve).
In assay [4] the target is Estrogen receptor (Homo sapiens) (UniProt P03372). As to the kind of experiment: qHTS assay to identify small molecule antagonists of the estrogen receptor alpha (ER-alpha) signaling pathway (AID 743069; active = well fitted curve in the direction sought with a large enough effect in the signal ratio in the repeat runs, not every such curve was filed as active; inconclusive = weak or mixed curves, or effect the other way; inactive = no such curve, though single readings can be large or run the other way; the % refers to the signal ratio; also: potency is read from the fitted curve at half-maximal effect). The method, boiled down:
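Estradiol-stimulated ER-alpha-UAS-bla HEK293 cells, 18 hr compound exposure at 37C. LiveBLAzer B/G substrate, 2 hr RT, fluorescence read.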

Assay [5] in a line: qHTS assay to identify small molecule antagonists of the estrogen receptor alpha (ER-alpha) signaling pathway - cell viability counter screen (AID 743074; calls by dose curve;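 also: HEK293 cells carrying ER-alpha-UAS-bla reporter stimulated with 17beta-estradiol; nearly all actives have a fitted effect of over 45% in size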).
Assay [6] deals with Estrogen receptor (Homo sapiens) (UniProt P03372). The assay is described as follows: qHTS assay to identify small molecule agonists of the estrogen receptor alpha (ER-alpha) signaling pathway (AID 743075; calls by dose curve;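 also: HEK293 GripTite cells with ER-alpha and UAS-driven beta-lactamase reporter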; also: potency is read from the fitted curve at half-maximal effect).
Assay [7] has the same target. As to the kind of experiment: qHTS assay to identify small molecule agonists of the estrogen receptor alpha (ER-alpha) signaling pathway using the BG1 cell line (AID 743079). Also: nearly all actives have a fitted effect of over 20% in size. Also: potency is read from the fitted curve at half-maximal effect. The settings on record: BG1Luc4E2 cells, ERE-luciferase agonist, 22 h; activation: at 70.3 µM (top of the series) unless noted.
Assay [8] can be described thus: qHTS assay to identify small molecule antagonists of the estrogen receptor alpha (ER-alpha) signaling pathway using the BG1 cell line (AID 743080; calls by dose curve;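 also: BG1 cells stimulated with 17beta-estradiol alongside compound; nearly all actives have a fitted effect of over 25% in size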). The gist of the method: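 Luminescence from a 4×ERE-luciferase reporter in BG1-Luc-4E2 cells served as read-out. Cells, pre-cultured 5 days in stripped-serum phenol-red-free medium, were exposed to compound with 17beta-estradiol co-stimulation for 21.5 h at 37 C.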

The nature of assay [9]: qHTS assay to identify small molecule antagonists of the estrogen receptor alpha (ER-alpha) signaling pathway using the BG1 cell line - cell viability counter screen (AID 743081).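 Also: compound given together with 17beta-estradiol as the ER stimulus; nearly all actives have a fitted effect of over 45% in size.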 Also: potency is read from the fitted curve at half-maximal effect.
A further assay addresses Aromatase (Homo sapiens) (UniProt P11511). The assay is described as follows: qHTS assay to identify aromatase inhibitors (AID 743083). Also: nearly all actives have a fitted effect of over 55% in size. Also: potency is read from the fitted curve at half-maximal effect.
The nature of assay [10]: qHTS assay to identify aromatase inhibitors - cell viability counter screen (AID 743084).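 Also: cells stimulated with testosterone during compound exposure; nearly all actives have a fitted effect of over 55% in size.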 Also: potency is read from the fitted curve at half-maximal effect.
Assay [11] has as its target Aryl hydrocarbon receptor (Homo sapiens) (UniProt P35869). As to the kind of experiment: qHTS assay to identify small molecule that activate the aryl hydrocarbon receptor (AhR) signaling pathway (AID 743085). Also: nearly all actives have a fitted effect of over 15% in size. Also: potency is read from the fitted curve at half-maximal effect.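 As to activation: HG2L7.5c1 human HepG2 liver cells with stably integrated DRE-driven firefly reporter.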 The gist of the method:
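Measured in HG2L7.5c1 cells: CellTiter-Fluor signal (30 min incubation, 37C) for viability, then luciferase luminescence (30 min, room temperature). Compound contact time was 24 h at 37C, following a 5 h pre-incubation.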

Assay [12] in a line: qHTS assay to identify small molecule that activate the aryl hydrocarbon receptor (AhR) signaling pathway - cell viability counter screen (AID 743086). Also: nearly all actives have a fitted effect of over 45% in size. Also: potency is read from the fitted curve at half-maximal effect. The gist of the method:
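HepG2-AhR-luc (HG2L7.5c1) cells, 4000/well, were preincubated 5 h at 37C, exposed to compound in qHTS format for 24 hr at 37C, then given CellTiter-Fluor for 30 min; viability was read as fluorescence in the reporter wells.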

The nature of assay [13]: qHTS assay to identify small molecule antagonists of the peroxisome proliferator-activated receptor gamma (PPARg) signaling pathway - cell viability counter screen (AID 743194). Also: nearly all actives have a fitted effect of over 55% in size. As to conditions: Potency: co-treated with 50 nM rosiglitazone unless noted. The gist of the method: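 PPARg-UAS-bla HEK293H cells were plated, rested 5 h at 37 C, then treated with compounds plus rosiglitazone (50 nM final) for 17 h at 37 C; viability was then read by CellTiter-Glo luminescence after 30 min at room temperature.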

Assay [14] in a line: qHTS assay for small molecule agonists of the antioxidant response element (ARE) signaling pathway (AID 743202; active = well fitted activation curve with a large enough effect in the signal ratio in the repeat runs, not every such curve was filed as active; inconclusive = weak or mixed curves, or effect the other way; inactive = no such curve, though single readings can be large or run the other way; the % refers to the signal ratio). The method, boiled down: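 Compounds delivered in DMSO to ARE-bla HepG2 cells (2,000 cells/well, pre-incubated 5 h) and left 16 h at 37 C. LiveBLAzer B/G FRET substrate then added for 2 h at RT before fluorescence reading.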
Assay [15] in a line: qHTS assay for small molecule agonists of the antioxidant response element (ARE) signaling pathway - cell viability counter screen (AID 743203; calls by dose curve; also: nearly all actives have a fitted effect of over 55% in size). The gist of the method:
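Seeded at 2,000 cells/well, ARE-bla HepG2 cells were incubated 5 hrs before compound addition. After 16 hrs of treatment at 37C with 5% CO2, CellTiter-Glo reagent was added and luminescence read 30 min later.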

A short description of assay [16]: qHTS assay for small molecule activators of the heat shock response signaling pathway - cell viability counter screen (AID 743209). Also: nearly all actives have a fitted effect of over 50% in size. The gist of the method:
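First, HSE-bla HeLa cells were seeded at 1500 cells/well and kept overnight at 37 C. Next, compounds were pinned in and incubated 5 h. After the FRET substrate step, CellTiter-Glo was added and luminescence read 30 min later.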

Assay [17] can be described thus: qHTS assay for small molecule activators of the heat shock response signaling pathway (AID 743210; active = well fitted activation curve with a large enough effect in the signal ratio in the repeat runs, with a control signal flat, not every such curve was filed as active; inconclusive = weak or mixed curves; the % refers to the signal ratio;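 also: HeLa cells with beta-lactamase reporter driven by heat shock elements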). The method, boiled down:
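Reporter gene assay: HeLa cells stably bearing an HSE-bla construct, compound treatment 5 h at 37 C, LiveBLAzer substrate 2.5 h at RT, fluorescence intensity.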

Assay [18] has as its target Peroxisome proliferator-activated receptor gamma (Homo sapiens) (UniProt P37231). The assay is described as follows: qHTS assay to identify small molecule agonists of the peroxisome proliferator-activated receptor gamma (PPARg) signaling pathway (AID 743094; active = well fitted activation curve with a large enough effect in the signal ratio in the repeat runs, not every such curve was filed as active; inconclusive = weak or mixed curves, or effect the other way; inactive = no such curve, though single readings can be large or run the other way; the % refers to the signal ratio). The gist of the method: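 Quantitative HTS agonist mode: stable HEK293H line with UAS-beta-lactamase reporter under PPARg control, 17 h compound exposure at 37C, fluorescence after 1 h FRET substrate loading at room temperature.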

Assay [19] shares this target. As to the kind of experiment: qHTS assay to identify small molecule antagonists of the peroxisome proliferator-activated receptor gamma (PPARg) signaling pathway (AID 743191; calls by dose curve; also: nearly all actives have a fitted effect of over 30% in size; also: potency is read from the fitted curve at half-maximal effect). The gist of the method:
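GeneBLAzer PPARg UAS-bla HEK293H cells carrying a UAS-driven beta-lactamase reporter were plated at 3000 cells/well, preincubated 5 h at 37C, then given compound for 17 h at 37C; LiveBLAzer B/G FRET substrate was read after 1 h at room temperature.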

Chain of Estrogen receptor (Homo sapiens) (P03372 whole entry, looked up): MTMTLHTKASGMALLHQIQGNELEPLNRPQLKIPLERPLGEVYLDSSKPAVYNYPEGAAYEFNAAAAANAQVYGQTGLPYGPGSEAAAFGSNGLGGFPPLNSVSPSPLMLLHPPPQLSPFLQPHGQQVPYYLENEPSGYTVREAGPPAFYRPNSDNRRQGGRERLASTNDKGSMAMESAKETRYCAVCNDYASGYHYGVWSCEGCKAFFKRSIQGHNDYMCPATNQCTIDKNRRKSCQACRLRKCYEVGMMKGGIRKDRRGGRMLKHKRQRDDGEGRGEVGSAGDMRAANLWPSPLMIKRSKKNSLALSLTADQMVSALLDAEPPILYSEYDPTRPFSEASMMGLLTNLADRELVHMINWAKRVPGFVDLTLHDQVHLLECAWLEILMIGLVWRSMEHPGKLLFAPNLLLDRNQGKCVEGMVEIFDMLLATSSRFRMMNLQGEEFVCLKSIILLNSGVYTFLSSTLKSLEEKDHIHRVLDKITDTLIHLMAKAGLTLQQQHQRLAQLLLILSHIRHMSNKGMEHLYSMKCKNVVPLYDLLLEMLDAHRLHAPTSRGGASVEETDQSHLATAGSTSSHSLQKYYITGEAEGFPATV
Chain of Aryl hydrocarbon receptor (Homo sapiens) (P35869 whole entry, looked up): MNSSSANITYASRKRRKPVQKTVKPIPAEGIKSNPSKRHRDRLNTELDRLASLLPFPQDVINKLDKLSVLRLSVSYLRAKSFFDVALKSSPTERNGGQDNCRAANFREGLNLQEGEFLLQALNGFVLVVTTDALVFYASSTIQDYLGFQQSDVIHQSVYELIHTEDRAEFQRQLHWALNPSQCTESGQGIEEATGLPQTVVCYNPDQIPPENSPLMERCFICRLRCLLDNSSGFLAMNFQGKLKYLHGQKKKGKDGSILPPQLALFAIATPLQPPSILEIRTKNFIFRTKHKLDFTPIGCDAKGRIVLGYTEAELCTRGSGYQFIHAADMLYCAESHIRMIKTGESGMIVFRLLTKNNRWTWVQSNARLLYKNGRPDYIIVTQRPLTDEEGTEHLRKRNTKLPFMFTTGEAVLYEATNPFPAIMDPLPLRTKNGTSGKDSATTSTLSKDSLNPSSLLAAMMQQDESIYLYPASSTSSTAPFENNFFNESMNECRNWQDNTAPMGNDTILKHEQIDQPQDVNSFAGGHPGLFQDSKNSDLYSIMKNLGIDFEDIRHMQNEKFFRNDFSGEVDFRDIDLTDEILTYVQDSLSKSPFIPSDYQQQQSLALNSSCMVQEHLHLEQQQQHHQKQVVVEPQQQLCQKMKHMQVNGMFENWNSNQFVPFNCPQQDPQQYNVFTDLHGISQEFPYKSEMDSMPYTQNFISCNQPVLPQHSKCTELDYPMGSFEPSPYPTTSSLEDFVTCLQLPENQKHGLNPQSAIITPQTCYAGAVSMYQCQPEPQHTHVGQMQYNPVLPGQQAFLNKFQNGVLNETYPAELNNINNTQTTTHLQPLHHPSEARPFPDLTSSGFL
Chain of Aromatase (Homo sapiens) (P11511 whole entry, looked up): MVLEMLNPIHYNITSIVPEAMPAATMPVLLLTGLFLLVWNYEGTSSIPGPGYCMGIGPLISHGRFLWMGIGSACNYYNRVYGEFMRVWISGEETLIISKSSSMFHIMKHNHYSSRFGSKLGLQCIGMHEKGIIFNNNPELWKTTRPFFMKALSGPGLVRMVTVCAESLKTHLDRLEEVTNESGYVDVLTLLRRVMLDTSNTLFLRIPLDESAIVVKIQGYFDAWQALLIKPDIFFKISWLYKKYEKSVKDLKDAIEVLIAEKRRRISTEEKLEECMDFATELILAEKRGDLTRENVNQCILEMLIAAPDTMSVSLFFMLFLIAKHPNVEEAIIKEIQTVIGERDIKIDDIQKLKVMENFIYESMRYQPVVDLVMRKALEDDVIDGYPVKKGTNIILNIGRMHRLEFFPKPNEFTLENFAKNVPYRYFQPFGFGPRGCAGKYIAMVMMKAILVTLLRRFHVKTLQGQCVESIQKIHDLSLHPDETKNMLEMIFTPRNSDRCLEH
Chain of Peroxisome proliferator-activated receptor gamma (Homo sapiens) (P37231 whole entry, looked up): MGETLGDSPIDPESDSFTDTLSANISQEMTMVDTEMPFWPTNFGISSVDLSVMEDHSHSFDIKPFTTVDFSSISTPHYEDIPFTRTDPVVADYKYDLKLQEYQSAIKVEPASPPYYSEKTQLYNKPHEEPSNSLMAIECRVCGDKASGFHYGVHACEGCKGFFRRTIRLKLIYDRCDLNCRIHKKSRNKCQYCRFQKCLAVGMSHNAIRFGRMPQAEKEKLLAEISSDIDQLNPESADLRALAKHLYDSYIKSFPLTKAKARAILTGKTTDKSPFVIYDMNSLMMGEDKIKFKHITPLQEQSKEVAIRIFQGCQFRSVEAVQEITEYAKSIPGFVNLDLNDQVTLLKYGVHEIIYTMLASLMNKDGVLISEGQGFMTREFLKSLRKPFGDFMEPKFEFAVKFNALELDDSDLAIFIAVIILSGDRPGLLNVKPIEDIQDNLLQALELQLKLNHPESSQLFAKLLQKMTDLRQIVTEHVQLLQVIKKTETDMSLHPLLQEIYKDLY

Turning to `ClC(Cl)(Cl)c1ccccc1`, the Potency result in assay [1], in assay [2], in assay [3], in assay [4], in [5] and in assay [6] was “inactive” throughout. For the same compound, the Potency result (in [7]; in assay [8]; in [9]; with Aromatase (Homo sapiens); in [10]; in assay [11]) was “inactive” throughout. In addition, the Potency result in assay [12], in [13], in assay [14], in assay [15], in assay [16] and in [17] was “inactive” each time.

In the case of `CSc1nc(NC(C)C)nc(NC(C)C)n1`, the Potency result in assay [1], in [2], in assay [3], in assay [4], in [5] and in [6] was “inactive” in each case. For the same compound, the Potency entry (in [7]; in assay [8]; in assay [9]; in the assay with Aromatase (Homo sapiens); in [10]; in [11]) was “inactive” each time. The Potency result in [12], in assay [18], in assay [13], in assay [15], in assay [16] and in assay [17] was “inactive” in each case.

As for `COc1ccc(O)c(C(C)(C)C)c1`, the Potency result in assay [1], in assay [2], in assay [3], in [4], in [5] and in assay [6] was “inactive” throughout. Besides, the Potency result (in [7]; in [8]; in [9]; with Aromatase (Homo sapiens); in assay [10]; in assay [11]) was “inactive” throughout. Further, the Potency result in [12], in [18], in [19], in assay [13], in [15] and in [16] was “inactive” each time. The Potency result in assay [17] is “inactive”.

Take `CNC(=O)CSP(=S)(OC)OC`: the Potency result in [1], in assay [2], in assay [3], in [4], in [5] and in assay [6] was “inactive” each time. Further, the Potency entry (in [7]; in assay [8]; in assay [9]; in the assay with Aromatase (Homo sapiens); in assay [10]; in assay [11]) was “inactive” in each case. In addition, the Potency entry in assay [12], in assay [18], in assay [19], in assay [13], in assay [14] and in assay [15] was “inactive” throughout. Also, the Potency result in assay [16] and in [17] was “inactive” each time.

In the case of `CNC(=O)Oc1cccc2c1OC(C)(C)C2`, the Potency result in [1], in assay [2], in [3], in assay [4], in assay [5] and in [6] was “inactive” each time. Moreover, the Potency entry (in assay [8]; in assay [9]; in the assay with Aromatase (Homo sapiens); in assay [10]; in [11]; in assay [12]) was “inactive” in each case. For the same compound, the Potency entry in assay [18], in [19], in [13], in [14], in assay [15] and in [16] was “inactive” in each case. In addition, the Potency result in assay [17] is “inactive”. Moreover, the Potency result in [7] is “inactive and 24.3 µM (active)”.

For the compound `CC[n+]1c(-c2ccccc2)c2cc(N)ccc2c2ccc(N)cc21`, the Potency result in assay [1] was “inactive and 54.2 µM (active)”; in assay [2] it was 23.7 µM (active) and 27.2 µM (active); in [4] it was 26.8 µM [inconclusive] (active) and 30.8 µM [inconclusive] (active); in [6], 4.25 µM [inconclusive] (active) and 19 µM [inconclusive] (active) and 5.47 µM [inconclusive] (active); in assay [9] it was 54.2 µM (active); with Aromatase (Homo sapiens), 18.8 µM (active) and 26.6 µM (active) and 12.1 µM (active). In addition, the Potency result is “inactive and 30.5 µM (active)” in assay [10]; 26.6 µM (active) and 29.8 µM (active) and 12.1 µM (active) in assay [11]; “inactive and 12.1 µM (active)” in assay [12]; 48.8 µM (active) and 26.6 µM (active) in assay [19]. The Potency result in assay [3], in assay [5], in assay [7], in assay [8], in [18] and in assay [15] was “inactive” in each case. The Potency entry in assay [16] is “inactive”.
